# Assay results taken from article PMC7862700, “An all-to-all approach to the identification of sequence-specific readers for epigenetic DNA modifications on cytosine”.
# Legend:
# Test in all cases: DAPPL (digital affinity profiling via proximity ligation, sequencing); 10 mM Tris-HCl pH 7.5, 50 mM NaCl, 1 mM DTT, 4% glycerol, room temperature, 30 min; GST-TFs on glutathione beads, 16-mer random dsDNA library, 0.1% formaldehyde crosslink after washing; high values mean tight binding
# FLI1 = molecular target: T1, FLI1 (Homo sapiens, UniProt Q01543 1-452); details: protein: recombinant; tags: N-terminal GST; dsDNA, one strand shown
# T1 sequence: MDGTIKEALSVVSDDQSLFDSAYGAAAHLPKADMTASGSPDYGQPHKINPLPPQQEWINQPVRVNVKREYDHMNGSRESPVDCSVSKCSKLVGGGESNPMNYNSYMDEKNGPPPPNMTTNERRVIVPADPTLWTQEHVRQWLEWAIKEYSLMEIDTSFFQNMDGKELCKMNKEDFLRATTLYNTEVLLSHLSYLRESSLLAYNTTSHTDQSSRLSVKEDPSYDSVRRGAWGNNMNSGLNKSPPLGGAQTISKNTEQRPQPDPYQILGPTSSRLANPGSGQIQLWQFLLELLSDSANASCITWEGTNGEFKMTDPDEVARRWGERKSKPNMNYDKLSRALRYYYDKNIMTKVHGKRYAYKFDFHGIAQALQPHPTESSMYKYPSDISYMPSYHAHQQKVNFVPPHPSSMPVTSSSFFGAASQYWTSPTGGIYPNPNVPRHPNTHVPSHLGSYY
# Outline: (§1)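 Binding signal is defined as a hexamer's read frequency for one factor over its frequency for the tag-only sample. To obtain reads, GST-fused human transcription factors were expressed in yeast, captured on glutathione beads, barcoded with DNA and pooled with that sample. Pools met 200 nmole of a 16-mer random double-stranded DNA library in Tris/NaCl/DTT/glycerol buffer for 30 min at room temperature before washing, 0.1% formaldehyde crosslinking, proximity ligation (BsaI/T4 ligase, 1 h, 37 °C), PCR and Illumina NextSeq500 sequencing.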
# ELK1 = molecular target: T2, ELK1 (Homo sapiens, UniProt P19419 1-428); details: protein: recombinant; tags: N-terminal GST; dsDNA, one strand shown
# T2 sequence: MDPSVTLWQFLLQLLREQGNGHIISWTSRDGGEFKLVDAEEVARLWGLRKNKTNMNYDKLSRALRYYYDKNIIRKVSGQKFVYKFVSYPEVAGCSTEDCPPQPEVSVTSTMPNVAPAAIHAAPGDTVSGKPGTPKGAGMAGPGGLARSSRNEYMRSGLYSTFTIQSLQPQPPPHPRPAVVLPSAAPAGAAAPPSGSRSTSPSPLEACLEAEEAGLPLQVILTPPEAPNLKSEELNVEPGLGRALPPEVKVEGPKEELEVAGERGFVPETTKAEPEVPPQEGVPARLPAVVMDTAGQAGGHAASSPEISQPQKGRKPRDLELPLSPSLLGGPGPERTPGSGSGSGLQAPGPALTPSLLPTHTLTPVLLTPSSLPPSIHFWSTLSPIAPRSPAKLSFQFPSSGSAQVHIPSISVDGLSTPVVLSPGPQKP
# Outline: as §1
# GABPA = molecular target: T3, GABPA (Homo sapiens, UniProt Q06546 1-454); details: protein: recombinant; tags: N-terminal GST; dsDNA, one strand shown
# T3 sequence: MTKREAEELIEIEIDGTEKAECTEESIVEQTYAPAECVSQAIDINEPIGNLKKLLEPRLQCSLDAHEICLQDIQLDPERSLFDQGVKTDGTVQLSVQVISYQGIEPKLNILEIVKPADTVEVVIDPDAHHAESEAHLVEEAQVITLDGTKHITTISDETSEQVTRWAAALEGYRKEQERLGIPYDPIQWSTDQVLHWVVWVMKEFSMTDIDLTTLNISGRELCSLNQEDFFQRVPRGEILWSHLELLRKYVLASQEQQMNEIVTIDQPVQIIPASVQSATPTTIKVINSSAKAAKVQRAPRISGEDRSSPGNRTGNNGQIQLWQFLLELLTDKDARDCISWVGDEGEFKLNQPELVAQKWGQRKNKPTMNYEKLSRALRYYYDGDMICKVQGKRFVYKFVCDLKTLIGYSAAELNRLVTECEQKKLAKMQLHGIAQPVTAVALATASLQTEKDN
# Outline: as §1
# ERG = molecular target: T4, ERG (Homo sapiens, UniProt P11308 1-479); details: protein: recombinant; tags: N-terminal GST; dsDNA, one strand shown
# T4 sequence: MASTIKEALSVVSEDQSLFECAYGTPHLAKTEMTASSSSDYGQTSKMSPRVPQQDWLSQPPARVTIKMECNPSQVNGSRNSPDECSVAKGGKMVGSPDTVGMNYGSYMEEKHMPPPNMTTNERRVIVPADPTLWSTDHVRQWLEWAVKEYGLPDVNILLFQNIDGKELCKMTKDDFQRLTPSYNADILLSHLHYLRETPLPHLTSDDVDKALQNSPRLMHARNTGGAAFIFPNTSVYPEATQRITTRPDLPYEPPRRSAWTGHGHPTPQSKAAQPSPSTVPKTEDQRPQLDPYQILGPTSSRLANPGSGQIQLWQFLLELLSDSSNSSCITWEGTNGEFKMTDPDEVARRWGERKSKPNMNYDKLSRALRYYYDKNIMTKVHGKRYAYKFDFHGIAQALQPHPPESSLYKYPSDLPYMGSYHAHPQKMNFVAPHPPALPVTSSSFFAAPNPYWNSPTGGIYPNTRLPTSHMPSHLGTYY
# Outline: as §1
# ELF1 = ELF1 (Homo sapiens, UniProt P32519 1-619); details: protein: recombinant; tags: N-terminal GST; dsDNA, one strand shown
# Outline: as §1
# EHF = molecular target: T5, EHF (Homo sapiens, UniProt Q9NZC4 1-300); details: protein: recombinant; tags: N-terminal GST; dsDNA, one strand shown
# T5 sequence: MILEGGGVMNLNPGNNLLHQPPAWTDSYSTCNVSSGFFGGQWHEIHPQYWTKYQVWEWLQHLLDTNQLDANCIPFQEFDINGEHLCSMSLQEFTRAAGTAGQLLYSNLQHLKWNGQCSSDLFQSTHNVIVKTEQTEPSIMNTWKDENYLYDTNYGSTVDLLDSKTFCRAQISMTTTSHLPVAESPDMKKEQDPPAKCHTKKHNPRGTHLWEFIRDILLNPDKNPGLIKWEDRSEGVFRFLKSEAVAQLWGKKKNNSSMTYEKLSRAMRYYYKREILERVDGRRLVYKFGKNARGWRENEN
# Outline: as §1
# SPI1 = SPI1 (Homo sapiens, UniProt P17947 1-270); details: protein: recombinant; tags: N-terminal GST; dsDNA, one strand shown
# Outline: as §1
# SPIB = SPIB (Homo sapiens, UniProt Q01892 1-262); details: protein: recombinant; tags: N-terminal GST; dsDNA, one strand shown
# Outline: as §1
# ELK3 = molecular target: T6, ELK3 (Homo sapiens, UniProt P41970 1-407); details: protein: recombinant; tags: N-terminal GST; dsDNA, one strand shown
# T6 sequence: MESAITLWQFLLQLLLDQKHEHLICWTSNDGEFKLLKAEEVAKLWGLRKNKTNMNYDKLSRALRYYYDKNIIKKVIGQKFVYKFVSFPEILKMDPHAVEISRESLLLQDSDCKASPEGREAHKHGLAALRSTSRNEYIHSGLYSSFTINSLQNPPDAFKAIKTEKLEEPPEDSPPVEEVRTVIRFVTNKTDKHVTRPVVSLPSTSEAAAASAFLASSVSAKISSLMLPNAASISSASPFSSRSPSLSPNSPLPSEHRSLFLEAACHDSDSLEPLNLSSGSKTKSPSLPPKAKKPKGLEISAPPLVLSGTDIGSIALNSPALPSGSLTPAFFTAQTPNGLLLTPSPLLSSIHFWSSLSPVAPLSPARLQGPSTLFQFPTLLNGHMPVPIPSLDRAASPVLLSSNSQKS
# Outline: as §1
# FEV = molecular target: T7, FEV (Homo sapiens, UniProt Q99581 1-238); details: protein: recombinant; tags: N-terminal GST; dsDNA, one strand shown
# T7 sequence: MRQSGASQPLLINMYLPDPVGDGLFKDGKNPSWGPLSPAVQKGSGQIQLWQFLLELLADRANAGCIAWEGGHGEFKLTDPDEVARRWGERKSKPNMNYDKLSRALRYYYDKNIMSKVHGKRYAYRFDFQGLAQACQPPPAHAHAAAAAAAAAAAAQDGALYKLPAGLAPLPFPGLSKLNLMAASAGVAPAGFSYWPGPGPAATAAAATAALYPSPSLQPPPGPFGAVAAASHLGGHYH
# Outline: as §1
# ETV5 = ETV5 (Homo sapiens, UniProt P41161 1-510); details: protein: recombinant; tags: N-terminal GST; dsDNA, one strand shown
# Outline: as §1
# HSF1 = HSF1 (Homo sapiens, UniProt Q00613 1-529); details: protein: recombinant; tags: N-terminal GST; chain copies: 3; dsDNA, one strand shown
# Outline: as §1
# SPIC = molecular target: T8, SPIC (Homo sapiens, UniProt Q8N5J4 1-248); details: protein: recombinant; tags: N-terminal GST; dsDNA, one strand shown
# T8 sequence: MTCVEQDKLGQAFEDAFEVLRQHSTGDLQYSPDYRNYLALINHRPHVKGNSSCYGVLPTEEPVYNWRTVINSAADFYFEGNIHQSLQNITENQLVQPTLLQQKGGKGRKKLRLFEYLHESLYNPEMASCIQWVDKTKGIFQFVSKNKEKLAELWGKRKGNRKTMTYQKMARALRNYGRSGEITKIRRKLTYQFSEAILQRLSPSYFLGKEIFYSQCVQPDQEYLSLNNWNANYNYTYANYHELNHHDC
# Outline: as §1
# ELF4 = ELF4 (Homo sapiens, UniProt Q99607 1-663); details: protein: recombinant; tags: N-terminal GST; dsDNA, one strand shown
# Outline: as §1
# ELK4 = molecular target: T9, ELK4 (Homo sapiens, UniProt P28324-2 1-405); details: protein: recombinant; tags: N-terminal GST; dsDNA, one strand shown
# T9 sequence: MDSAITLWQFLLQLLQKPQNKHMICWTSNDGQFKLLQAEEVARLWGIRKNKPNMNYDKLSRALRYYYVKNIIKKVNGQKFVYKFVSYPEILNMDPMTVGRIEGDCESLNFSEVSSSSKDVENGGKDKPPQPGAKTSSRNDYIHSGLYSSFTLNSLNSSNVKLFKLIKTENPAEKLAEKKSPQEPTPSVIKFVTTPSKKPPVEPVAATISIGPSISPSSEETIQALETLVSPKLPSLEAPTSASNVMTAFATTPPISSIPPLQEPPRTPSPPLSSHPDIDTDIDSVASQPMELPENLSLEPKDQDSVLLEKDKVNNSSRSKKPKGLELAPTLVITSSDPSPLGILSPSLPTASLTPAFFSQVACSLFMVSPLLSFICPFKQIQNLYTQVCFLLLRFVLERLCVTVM
# Outline: as §1
# ETV2 = molecular target: T10, ETV2 (Homo sapiens, UniProt O00321 1-342); details: protein: recombinant; tags: N-terminal GST; dsDNA, one strand shown
# T10 sequence: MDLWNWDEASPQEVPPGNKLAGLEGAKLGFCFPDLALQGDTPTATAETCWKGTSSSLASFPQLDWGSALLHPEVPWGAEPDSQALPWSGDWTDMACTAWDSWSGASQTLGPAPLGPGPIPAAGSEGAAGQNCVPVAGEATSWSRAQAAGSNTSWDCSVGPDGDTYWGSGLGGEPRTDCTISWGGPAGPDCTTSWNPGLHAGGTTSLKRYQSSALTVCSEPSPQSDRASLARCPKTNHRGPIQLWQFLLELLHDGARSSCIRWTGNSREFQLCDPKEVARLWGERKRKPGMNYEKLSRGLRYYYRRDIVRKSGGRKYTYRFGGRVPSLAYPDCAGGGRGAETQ
# Outline: as §1
# ELF3 = molecular target: T11, ELF3 (Homo sapiens, UniProt P78545 1-371); details: protein: recombinant; tags: N-terminal GST; dsDNA, one strand shown
# T11 sequence: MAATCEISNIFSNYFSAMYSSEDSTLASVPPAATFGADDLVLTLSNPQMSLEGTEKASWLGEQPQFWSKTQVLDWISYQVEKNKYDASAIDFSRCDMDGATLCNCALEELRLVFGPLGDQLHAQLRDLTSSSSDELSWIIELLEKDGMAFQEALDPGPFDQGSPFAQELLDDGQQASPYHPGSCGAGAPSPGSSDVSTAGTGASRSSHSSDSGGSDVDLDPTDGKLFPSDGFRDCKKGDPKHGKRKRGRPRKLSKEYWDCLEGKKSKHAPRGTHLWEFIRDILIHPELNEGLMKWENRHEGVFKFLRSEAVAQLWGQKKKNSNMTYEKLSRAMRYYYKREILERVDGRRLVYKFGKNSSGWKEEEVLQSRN
# Outline: as §1
# CRX = CRX (Homo sapiens, UniProt O43186 1-299); details: protein: recombinant; tags: N-terminal GST; dsDNA, one strand shown
# Outline: as §1
# ETV1 = ETV1 (Homo sapiens, UniProt P50549 1-477); details: protein: recombinant; tags: N-terminal GST; dsDNA, one strand shown
# Outline: as §1
# Chain of ETV5 (P41161 whole entry): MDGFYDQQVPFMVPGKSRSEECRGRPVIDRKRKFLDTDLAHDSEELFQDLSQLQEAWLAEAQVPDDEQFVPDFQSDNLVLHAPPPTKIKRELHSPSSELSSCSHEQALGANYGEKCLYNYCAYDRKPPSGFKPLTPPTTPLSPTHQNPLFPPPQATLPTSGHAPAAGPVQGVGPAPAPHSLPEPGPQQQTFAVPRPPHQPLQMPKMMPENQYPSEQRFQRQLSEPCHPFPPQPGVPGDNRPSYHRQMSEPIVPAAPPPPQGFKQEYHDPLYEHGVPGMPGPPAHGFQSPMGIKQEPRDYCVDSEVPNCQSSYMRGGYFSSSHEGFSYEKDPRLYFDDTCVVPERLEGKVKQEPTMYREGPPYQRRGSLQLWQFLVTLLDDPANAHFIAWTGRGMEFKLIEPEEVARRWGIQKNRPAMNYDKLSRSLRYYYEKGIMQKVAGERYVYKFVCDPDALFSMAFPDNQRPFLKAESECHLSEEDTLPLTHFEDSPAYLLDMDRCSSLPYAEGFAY
# Chain of SPIB (Q01892 whole entry): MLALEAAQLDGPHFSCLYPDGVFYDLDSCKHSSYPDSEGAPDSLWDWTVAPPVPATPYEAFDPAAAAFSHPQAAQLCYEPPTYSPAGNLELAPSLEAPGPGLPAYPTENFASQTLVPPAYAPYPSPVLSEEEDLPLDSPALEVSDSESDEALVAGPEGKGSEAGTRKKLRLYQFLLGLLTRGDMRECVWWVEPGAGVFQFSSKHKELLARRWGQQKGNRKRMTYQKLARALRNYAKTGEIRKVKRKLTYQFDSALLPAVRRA
# Chain of HSF1 (Q00613 whole entry): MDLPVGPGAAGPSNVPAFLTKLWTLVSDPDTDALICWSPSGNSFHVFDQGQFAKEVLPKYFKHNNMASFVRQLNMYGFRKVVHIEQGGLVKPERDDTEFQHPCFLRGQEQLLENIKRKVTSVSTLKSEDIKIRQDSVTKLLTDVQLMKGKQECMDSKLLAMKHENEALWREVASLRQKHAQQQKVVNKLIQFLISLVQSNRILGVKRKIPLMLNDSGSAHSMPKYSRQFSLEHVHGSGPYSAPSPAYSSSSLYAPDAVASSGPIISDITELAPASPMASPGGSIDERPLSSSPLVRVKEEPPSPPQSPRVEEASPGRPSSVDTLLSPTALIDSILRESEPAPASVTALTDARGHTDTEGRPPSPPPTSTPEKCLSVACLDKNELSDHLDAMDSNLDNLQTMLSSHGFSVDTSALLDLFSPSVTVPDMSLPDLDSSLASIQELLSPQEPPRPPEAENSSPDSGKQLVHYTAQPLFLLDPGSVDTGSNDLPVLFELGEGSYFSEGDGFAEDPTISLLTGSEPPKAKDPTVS
# Chain of ELF1 (P32519 whole entry): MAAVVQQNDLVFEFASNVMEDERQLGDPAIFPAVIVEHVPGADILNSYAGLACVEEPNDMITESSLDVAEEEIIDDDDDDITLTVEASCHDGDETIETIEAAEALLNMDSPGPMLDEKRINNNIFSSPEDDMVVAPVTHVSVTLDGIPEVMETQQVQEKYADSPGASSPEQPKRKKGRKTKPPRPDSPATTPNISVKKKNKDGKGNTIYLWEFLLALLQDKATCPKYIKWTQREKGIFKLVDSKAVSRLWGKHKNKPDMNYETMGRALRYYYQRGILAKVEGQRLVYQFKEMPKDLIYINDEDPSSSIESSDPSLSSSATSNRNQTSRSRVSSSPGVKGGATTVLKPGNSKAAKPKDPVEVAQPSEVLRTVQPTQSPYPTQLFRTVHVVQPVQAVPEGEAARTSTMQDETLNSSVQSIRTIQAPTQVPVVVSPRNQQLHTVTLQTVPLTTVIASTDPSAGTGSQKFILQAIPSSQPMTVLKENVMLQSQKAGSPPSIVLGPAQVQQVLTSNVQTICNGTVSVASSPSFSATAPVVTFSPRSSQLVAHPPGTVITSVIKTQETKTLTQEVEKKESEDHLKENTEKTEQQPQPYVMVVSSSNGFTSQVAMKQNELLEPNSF
# Chain of CRX (O43186 whole entry): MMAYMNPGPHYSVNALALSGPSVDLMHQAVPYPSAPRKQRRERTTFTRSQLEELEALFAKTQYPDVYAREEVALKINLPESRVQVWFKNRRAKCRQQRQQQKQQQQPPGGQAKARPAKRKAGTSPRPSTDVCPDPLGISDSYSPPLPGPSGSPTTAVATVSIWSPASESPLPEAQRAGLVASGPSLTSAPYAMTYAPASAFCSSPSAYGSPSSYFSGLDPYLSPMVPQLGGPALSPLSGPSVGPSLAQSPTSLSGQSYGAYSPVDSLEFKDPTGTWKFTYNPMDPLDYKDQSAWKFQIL
# Chain of ELF4 (Q99607 whole entry): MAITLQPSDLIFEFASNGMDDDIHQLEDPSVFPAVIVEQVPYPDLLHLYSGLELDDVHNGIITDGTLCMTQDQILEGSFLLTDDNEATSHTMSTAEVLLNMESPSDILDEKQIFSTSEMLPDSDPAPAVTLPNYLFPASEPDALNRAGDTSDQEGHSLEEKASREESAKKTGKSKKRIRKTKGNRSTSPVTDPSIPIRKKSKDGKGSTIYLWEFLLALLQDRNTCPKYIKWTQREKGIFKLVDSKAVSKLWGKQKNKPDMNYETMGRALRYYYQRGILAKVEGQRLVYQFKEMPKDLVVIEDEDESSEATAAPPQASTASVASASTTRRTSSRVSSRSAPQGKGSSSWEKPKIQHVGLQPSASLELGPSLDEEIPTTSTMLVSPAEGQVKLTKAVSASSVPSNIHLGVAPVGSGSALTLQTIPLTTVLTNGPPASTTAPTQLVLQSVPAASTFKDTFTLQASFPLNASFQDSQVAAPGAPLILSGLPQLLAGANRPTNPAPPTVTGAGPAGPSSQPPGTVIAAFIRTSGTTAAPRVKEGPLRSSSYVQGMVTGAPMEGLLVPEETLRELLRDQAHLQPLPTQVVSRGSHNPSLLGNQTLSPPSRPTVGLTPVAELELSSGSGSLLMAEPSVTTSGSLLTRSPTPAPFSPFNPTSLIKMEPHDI
# Chain of ETV1 (P50549 whole entry): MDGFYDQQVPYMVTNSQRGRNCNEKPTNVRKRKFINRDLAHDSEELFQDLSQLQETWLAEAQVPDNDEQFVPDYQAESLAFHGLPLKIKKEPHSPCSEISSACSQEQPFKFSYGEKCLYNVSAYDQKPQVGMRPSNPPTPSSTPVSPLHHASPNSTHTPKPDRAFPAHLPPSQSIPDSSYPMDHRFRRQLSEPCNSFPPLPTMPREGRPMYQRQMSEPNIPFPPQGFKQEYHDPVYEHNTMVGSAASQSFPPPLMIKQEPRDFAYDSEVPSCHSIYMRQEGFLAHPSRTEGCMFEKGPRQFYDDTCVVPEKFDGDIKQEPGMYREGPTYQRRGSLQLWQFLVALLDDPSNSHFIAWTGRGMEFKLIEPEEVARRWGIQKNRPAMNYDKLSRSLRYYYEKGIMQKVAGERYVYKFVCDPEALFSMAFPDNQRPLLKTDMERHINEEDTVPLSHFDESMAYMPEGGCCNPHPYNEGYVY
sequence,measurement,setting,value
GGCTCA,binding signal,FLI1,"1.22 fold enrichment (6-mer frequency, TF over GST control)"
same,binding signal,ELK1,"1.38 fold enrichment (6-mer frequency, TF over GST control)"
same,binding signal,GABPA,"1.32 fold enrichment (6-mer frequency, TF over GST control)"
same,binding signal,ERG,"1.33 fold enrichment (6-mer frequency, TF over GST control)"
same,binding signal,ELF1,"1.34 fold enrichment (6-mer frequency, TF over GST control)"
same,binding signal,EHF,"1.23 fold enrichment (6-mer frequency, TF over GST control)"
same,binding signal,SPI1,"1.24 fold enrichment (6-mer frequency, TF over GST control)"
same,binding signal,SPIB,"1.24 fold enrichment (6-mer frequency, TF over GST control)"
same,binding signal,ELK3,"1.23 fold enrichment (6-mer frequency, TF over GST control)"
same,binding signal,FEV,"1.22 fold enrichment (6-mer frequency, TF over GST control)"
same,binding signal,ETV5,"1.22 fold enrichment (6-mer frequency, TF over GST control)"
same,binding signal,HSF1,"1.27 fold enrichment (6-mer frequency, TF over GST control)"
same,binding signal,SPIC,"1.28 fold enrichment (6-mer frequency, TF over GST control)"
same,binding signal,ELF4,"1.3 fold enrichment (6-mer frequency, TF over GST control)"
same,binding signal,ELK4,"1.15 fold enrichment (6-mer frequency, TF over GST control)"
same,binding signal,ETV2,"1.13 fold enrichment (6-mer frequency, TF over GST control)"
same,binding signal,ELF3,"1.28 fold enrichment (6-mer frequency, TF over GST control)"
same,binding signal,CRX,"1.53 fold enrichment (6-mer frequency, TF over GST control)"
same,binding signal,ETV1,"1.18 fold enrichment (6-mer frequency, TF over GST control)"
